Experimental data from PubChem BioAssay AID1347048 (National Center for Advancing Translational Sciences (NCATS), 2019).
About 1,200 (1.6%) of roughly 76,000 compounds were called active. Roughly 4% stayed inconclusive and do not appear here. Calls follow the shape of the full dose curve. What follows is part of a selection rich in actives, with near analogues and random picks from the rest.

Target: Atrial natriuretic peptide receptor 1 (Homo sapiens) (UniProt P16066)
Assay: Natriuretic polypeptide receptor (hNpr1) antagonism - Primary qHTS; also: nearly all actives have a fitted effect of over 60% in size
Details: HEK293 hNpr1 GloSensor cGMP, ANP-stimulated luminescence; series mostly up to 46.3 µM; activity change, negative = inhibition: at the top concentration
From the text: Pruritus or itch, is an irritating skin sensation that creates a need to scratch, and ranges from mildly unpleasant and passing to acute and persistent sensations. […] Conventional treatments include topical anti-inflammatory agents, anti-histamines, and emollients, which are aimed at managing the itchy sensation and not the underlying disease. The treatment of pruritus remains a diagnostic and therapeutic challenge. Neurotransmission in the spinal cord from primary pruriceptors to second order neurons is a necessary step that eventually results in the sensation of itch. At this synapse, primary pruriceptors use the neuropeptide natriuretic polypeptide B (NppB) to activate its cognate receptor Natriuretic polypeptide receptor 1 (Npr1) on second order neurons. Inhibition of this step is a new potential strategy to inhibit acute and chronic itch. In order to identify small molecular compounds that can inhibit the Npr1 receptor we developed a high-throughput assay to probe inhibition of the receptor guanylate cyclase Npr1. The assay was designed taking advantage of Promega's GloSensor[TM] technology (Fan, F. et al. 2008). It involves the expression of a cyclic guanosine monophosphate (cGMP) biosensor, comprised of a firefly luciferase variant that was coupled to the cGMP binding domain of human phosphodiesterase 5A, and loading of cells with a cell-permeable luciferase substrate to monitor cGMP production by Npr1 in real time in live cells. In detail, we generated human embryonic kidney 293 cells stably expressing the human Npr1 and the cGMP GloSensor[TM] pGS-40F. Stimulating these cells with the Npr1 agonists human NppA or NppB, luciferase-induced light production could be detected in a dose-dependent manner. We also generated HEK293 cells stably expressing human Npr2 and pGS-40F and cells only expressing pGS-40F to conduct secondary counter screens. In these cells, NppC or sodium nitroprusside were used to stimulate Npr2 or soluble guanylate cyclase which is endogenously expressed in HEK293 cells, respectively. REFERENCE F. Fan, B. F. Binkowski, B. L. Butler, P. F. Stecha, M. K. Lewis, K. V. Wood, Novel genetically encoded biosensors using firefly luciferase. ACS Chem. Biol., 2008, 3: 346-351 .
PROTOCOL TABLES (as described by Inglese J, Shamu CE and Guy RK. 2007) SEQUENCE No. (e.g., 1, 2, 3, etc.); […] (e.g., Cells, Incubation, Reagent, etc.); VALUE and DESCRIPTION. GLOSENSOR PROTOCOL 1. Cells. Seed 1500 HEK293 cGMP-sensor cells expressing hNpr1 per well in 4uL into Greiner 1536-well white/solid bottom high base, tissue culture-treated plates. 2. Incubation. Incubate plated cells at 37C in 5% CO2, 95% RH overnight. 3. Reagent. Add 1uL per well GloSensor reagent from Promega (2% final concentration) or CO2 independent media vehicle control to respective columns of Greiner 1536-well plates. 4. Incubation. Incubate plated cells at room temperature for 2 h, protect from light. 5. Compounds. Library compounds and A-71915 control added at 23 nL per well, transferred by Pin Tool. 6. Incubation. Incubate plated cells for 30 min. at room temperature, protect from light. 7. Detector. GloSensor baseline pre-read luminescence measured using CCD-based camera (Viewlux). 8. Compound. Add 1uL of hNppA peptide to 0.1 nM final concentration to stimulate hNpr1 or CO2 independent media as vehicle control. 9. Incubation. Incubate treated cells at room temperature for 20 min., protect from light. 10. Detector. GloSensor post-hNppA luminescence measured using CCD-based camera (Viewlux). NOTES (numbers refer to Sequence numbers above) 1. HEK293 cells expressing hNpr1 and GIP/pGS-40F grown to 85-95% confluence (48-72 h) in T175 culture flasks (CO2 independent media supplemented with 10% FBS, 1% Pen/Strep antibiotics and 1 ug/mL puromycin). Trypsinize and harvest cells from T175 culture flasks and filter through 40 um cell strainer. Cells counted with Invitrogen Countess (30,000,000 - 50,000,000 cells/flask). […]
% is scaled to controls: 0 for no effect and ±100 for the full control effect; potency is read from the fitted curve at half-maximal effect.

Chain of Atrial natriuretic peptide receptor 1 (Homo sapiens) (P16066 whole entry, looked up): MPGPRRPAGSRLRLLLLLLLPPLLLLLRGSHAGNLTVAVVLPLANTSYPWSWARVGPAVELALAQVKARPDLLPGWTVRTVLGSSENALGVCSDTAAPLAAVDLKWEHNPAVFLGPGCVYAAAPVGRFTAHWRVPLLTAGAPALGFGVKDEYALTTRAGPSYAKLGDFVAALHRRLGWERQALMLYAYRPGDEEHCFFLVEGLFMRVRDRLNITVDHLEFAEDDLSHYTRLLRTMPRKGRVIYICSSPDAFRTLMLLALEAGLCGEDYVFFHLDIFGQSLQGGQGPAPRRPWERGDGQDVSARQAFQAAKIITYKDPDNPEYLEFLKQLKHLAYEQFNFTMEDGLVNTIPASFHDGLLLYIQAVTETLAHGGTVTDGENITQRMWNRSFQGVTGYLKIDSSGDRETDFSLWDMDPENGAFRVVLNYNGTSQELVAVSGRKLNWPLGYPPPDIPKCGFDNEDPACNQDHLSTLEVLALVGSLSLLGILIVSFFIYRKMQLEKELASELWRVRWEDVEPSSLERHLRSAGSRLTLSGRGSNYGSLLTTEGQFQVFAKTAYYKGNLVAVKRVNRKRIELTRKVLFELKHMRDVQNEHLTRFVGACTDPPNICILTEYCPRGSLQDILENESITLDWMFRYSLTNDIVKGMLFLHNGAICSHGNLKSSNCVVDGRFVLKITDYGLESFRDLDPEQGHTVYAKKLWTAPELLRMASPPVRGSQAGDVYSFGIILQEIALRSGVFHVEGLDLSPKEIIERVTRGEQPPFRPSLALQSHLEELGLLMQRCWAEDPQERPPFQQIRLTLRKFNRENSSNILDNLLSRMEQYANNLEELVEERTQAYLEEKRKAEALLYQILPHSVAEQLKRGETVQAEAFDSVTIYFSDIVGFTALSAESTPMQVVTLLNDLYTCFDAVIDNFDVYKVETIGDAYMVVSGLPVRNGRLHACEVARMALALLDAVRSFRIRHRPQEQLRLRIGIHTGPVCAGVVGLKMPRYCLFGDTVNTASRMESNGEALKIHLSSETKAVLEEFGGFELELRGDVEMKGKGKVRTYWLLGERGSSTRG

SMILES | activity change, negative = inhibition | Potency
COc1ccc(-c2cc(N3CCCN(C(=O)c4ccc(C)cc4)CC3)n[nH]2)cc1 | 3.59% (inactive) | –
O=C(Cc1ccc(F)cc1)NC1CCN(c2cc(-c3ccc(Cl)cc3)[nH]n2)CC1 | -5.64% (inactive) | –
COCC1CN(Cc2ccc(OC)c(OC)c2Cl)CC12CCNCC2 (stereo not given) | 0.762% (inactive) | –
COc1ccc(-c2cc(N3CCN(C(=O)c4cc(OC)cc(OC)c4)CC3)n[nH]2)cc1 | -13.1% (inactive) | –
COCC1CN(C2CCC2)CC12CCN(C(=O)CCc1ccccc1)CC2 (stereo not given) | -29.6% (inactive) | –
Cc1nn2c(c1-c1ccccc1-c1ccccc1)N(C(=O)CN1CCOCC1)CCC2 | -11.1% [at 70.6 µM] (inactive) | –
Cc1ccnc(N2CCC(c3nnc(-c4ccc(F)cc4)o3)CC2)n1 | 4.7% (inactive) | –
O=C(C[C@@H]1CCNC[C@@H]1Cc1cc(CC2CCCCC2)on1)N1CCOCC1 | -1% [at 70.6 µM] (inactive) | –
Cc1ccc2c(c1)nc1n2[C@@H](CNS(=O)(=O)c2ccccc2)COC1 | – | 31.6 µM (active)
COc1cccc(NC(=O)Cn2c(N(C)Cc3ccccc3)nc(C)cc2=O)c1 | – | 10 µM (active)
Cc1nn(Cc2ccccc2)c(C)c1[C@@H]1C=C[C@@H](NC(=O)NC2CCCCC2)C1 | -22.1% [at 70.6 µM] (inactive) | –
O=C(c1ccc2c(c1)OCO2)N1CCC2(CC1)CN(c1ccncn1)CC2CO (stereo not given) | 2.18% (inactive) | –
COc1cccc(CNC(=O)Cn2c(N(C)Cc3ccccc3)nc(C)cc2=O)c1OC | – | 15.8 µM (active)
O=C(Nc1cccc(Cl)c1)c1cnc2c(c1)N(C(=O)CCc1ccccc1)CCC2 | -5.9% [at 70.6 µM] (inactive) | –
COc1ccccc1-c1onc(C)c1C(=O)NCc1ccc(Cl)cc1 | -13.5% (inactive) | –
CC(C)N1C(=O)OCC12CCN(C(=O)c1ccc(Oc3ccccc3)cc1)C2 (stereo not given) | 4.3% [at 70.6 µM] (inactive) | –
O=C(Nc1ccc2c(c1)CCC2)c1cc2c(s1)CN(C1CC1)C2 | – | 11.2 µM (active)
N#Cc1ccc(CN2CCc3nc(C(=O)N4CCOCC4)oc3CC2)cc1 | -2.41% [at 70.6 µM] (inactive) | –
COc1ccc(-n2nc(C)c([C@H]3C=C[C@@H](OC(=O)Nc4cccc(F)c4)C3)c2C)cc1 | – | 20 µM (active)
c1ccc(Nc2cnc3ccc(-n4ccnc4)nn23)cc1 | -6.68% [at 70.6 µM] (inactive) | –
O=C(c1ccoc1)N1CCOc2ccc(CN3CCc4ccccc4C3)cc2C1 | 3.92% (inactive) | –
COc1ncccc1Nc1cnc2ccc(N3CCOCC3)nn12 | -10.5% [at 70.6 µM] (inactive) | –
CN1CCCC2(CCN(C(=O)c3cccc(N4CCCC4=O)c3)C2)C1=O (stereo not given) | 13.1% (inactive) | –
COc1ccc(-c2nc3c(c(=O)[nH]2)CCN(C(=O)Cc2ccc(OC)c(Cl)c2)C3)cc1 | 0.917% (inactive) | –
COc1ccc(-c2cc(N3CCCC(NC(=O)c4cc(F)ccc4Cl)C3)n[nH]2)cc1 (stereo not given) | -13.6% (inactive) | –

SMILES | activity change, negative = inhibition | Potency
COC(=O)c1c(NC(C)=O)c2cc(NC3CCCCCC3)cnc2n1CC1CCCO1 (stereo not given) | 3.1% (inactive) | –
COc1ccc(C2Cn3nnc(C(=O)N4CCC(C(=O)NCc5ccc(C)cc5)CC4)c3CO2)cc1 (stereo not given) | -10.2% (inactive) | –
C1CCC(COCCc2noc(C3CNC3)n2)C1 | – | 12.6 µM (active)
O=C(c1ccc(-c2ccc(N3CCCCC3)nc2)cc1)N1CCOCC1 | -16.1% (inactive) | –
COc1ccc(CNC(=O)N2CCC3(CC2)CC(N(C(C)=O)C2CC2)CCO3)cc1 (stereo not given) | -4.72% (inactive) | –
Cc1c(C(=O)N2CCCn3nc(C(C)O)cc3C2)sc2nc[nH]c(=O)c12 (stereo not given) | -0.218% (inactive) | –
Cc1cccc(CN2CCc3nc(C(=O)Nc4ccc(Cl)cc4)oc3CC2)c1 | – | 8.91 µM (active)
COc1ccc(-c2nc(C3CC(=O)N(c4ccc(F)c(Cl)c4)C3)no2)cc1OC (stereo not given) | -0.022% (inactive) | –
OC1(Cc2cc(-c3ccccc3)no2)CCN(c2ncncn2)CC1 | – | 3.55 µM (active)
CC(C)c1cc(C2CCCN2CCC(=O)Nc2ccc(C(N)=O)cc2)no1 (stereo not given) | -2.82% (inactive) | –
COc1ccc(-c2noc(CC3CCN(C(=O)Cc4ccc(OC)c(OC)c4)CC3)n2)cc1 | – | 2.82 µM (active)
Cc1nn(-c2cccc(Br)c2)c(C)c1[C@@H]1C=C[C@@H](NS(=O)(=O)c2ccccc2)C1 | -20.2% (inactive) | –
CCOCCOc1cccc(C(=O)N2CCC3(CCOCC3)CC2)c1 | -1.4% (inactive) | –
COc1ccc(-c2onc(C)c2C(=O)NCCC(c2ccccc2)c2ccccc2)cc1 | -19.3% (inactive) | –
O=C(c1cccc(F)c1)N1CCCC(CN2CCOCC2)CC1 (stereo not given) | 4.23% (inactive) | –
CCN(Cc1ccncc1)C(=O)c1ccc2c(c1)C(O)CCCCCN2C (stereo not given) | -23% (inactive) | –
COc1cc(OC)cc(C(=O)N2CCCC(n3cc(-c4nc(C(C)C)no4)nn3)C2)c1 (stereo not given) | -11.7% (inactive) | –
Cc1ncsc1C(=O)N1CCc2c(n(Cc3ccccc3)n(-c3ccccc3)c2=O)C1 | 1.6% [at 70.6 µM] (inactive) | –
CCC(=O)N1CCc2oc(C)c(C(=O)NCCN(C)C)c2C1 | 3.38% (inactive) | –
COc1ccccc1Nc1cnc2ccc(N(C)Cc3cccnc3)nn12 | – | 25.1 µM (active)
CCNc1cc(N2CCC(CCC(=O)N3CCc4ccccc4C3)CC2)ncn1 | – | 11.2 µM (active)
COc1ccccc1-c1onc(C)c1C(=O)NCCC(c1ccccc1)c1ccccc1 | -9.75% (inactive) | –
O=C(c1ccccc1)N1CCOc2ccc(CN3CCc4ccccc4C3)cc2C1 | -5.63% (inactive) | –
COCC1CN(C(C)=O)CC12CCN(Cc1ccccc1OC)CC2 (stereo not given) | -1.17% (inactive) | –
O[C@H]1CC[C@@H](Cc2cc(-c3ccccc3)on2)O[C@@H]1CNCc1ccccc1 | -16.7% [at 70.6 µM] (inactive) | –
